Reference: PubChem BioAssay (EPA / NIEHS)
Where “and” joins values, the source holds several entries; their conditions need not be identical. Equal values may be shown once. Inconclusive results are not listed. The source holds several records for some structures; these can differ, active in one and inactive in another. Calls of active or inactive are those of the source. The calls were made as follows, unless noted: active = hit-call score of the fitted dose curve at least 0.9, where 1 is the maximum; inconclusive = response in the unintended direction; inactive = score below 0.9.

Key:
[1] = ATG_Oct_MLP_CIS: Attagene CIS-FACTORIAL HepG2 Assay for human Octamer-Binding Transcription Factor (Oct) (AID 2282993; active = hit-call score of the fitted dose curve at least 0.9, where 1 is the maximum; inactive = score below 0.9); conditions: HepG2 Attagene cis-factorial Oct reporter, mRNA; actives raise or lower the signal
Outline: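 Read-out: reporter mRNA via RT-PCR plus capillary electrophoresis of 6-FAM-labelled fragments. Transiently transfected HepG2, 24 h exposure, endogenous TF activity on cis elements. Gain or loss of signal fitted relative to DMSO.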

[2] = molecular target: Cellular tumor antigen p53 (Homo sapiens) (UniProt P04637); assay: ATG_p53_CIS: Attagene CIS-FACTORIAL HepG2 Assay for human p53 Transcription Factor (AID 2282994; active = hit-call score of the fitted dose curve at least 0.9, where 1 is the maximum; inactive = score below 0.9); conditions: HepG2 p53 cis-element reporter, Attagene mRNA; actives raise or lower the signal
Cellular tumor antigen p53 (Homo sapiens), sequence (P04637 whole entry, looked up): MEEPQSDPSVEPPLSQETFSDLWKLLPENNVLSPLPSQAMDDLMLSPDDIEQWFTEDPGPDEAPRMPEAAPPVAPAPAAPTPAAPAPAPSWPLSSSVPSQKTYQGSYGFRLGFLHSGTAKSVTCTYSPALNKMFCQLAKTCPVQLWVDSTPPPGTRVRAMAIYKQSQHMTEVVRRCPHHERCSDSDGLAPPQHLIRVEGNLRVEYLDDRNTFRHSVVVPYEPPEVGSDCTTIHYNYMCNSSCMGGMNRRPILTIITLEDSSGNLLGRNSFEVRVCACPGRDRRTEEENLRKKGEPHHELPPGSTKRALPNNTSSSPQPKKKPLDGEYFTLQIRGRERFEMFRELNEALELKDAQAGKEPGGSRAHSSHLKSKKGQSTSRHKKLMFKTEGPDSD
Outline: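 HepG2, transient MRTU transfection (cis promoter elements, endogenous TFs); 24 h dosing; RNA isolation, RT-PCR, 6-FAM primer extension, HpaI digest, CE fluorescence; bidirectional fit vs DMSO.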

[3] = BSK_3C_TissueFactor: BioMAP Diversity Plus: 3C Assay for Tissue Factor Biomarker Activity (AID 2282997; active = hit-call score of the fitted dose curve at least 0.9, where 1 is the maximum; inactive = score below 0.9); conditions: BioMAP 3C HUVEC, tissue factor biomarker readout; actives raise or lower the signal
Outline: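 Values derive from bidirectional curve fitting against DMSO of Tissue Factor ELISA signals, taken 24 h after dosing primary human umbilical vein endothelial cells.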

[4] = BSK_3C_uPAR: BioMAP Diversity Plus: 3C Assay for Urokinase-type plasminogen activator receptor (uPAR) Biomarker Activity (AID 2282998; active = hit-call score of the fitted dose curve at least 0.9, where 1 is the maximum; inactive = score below 0.9); conditions: BioMAP 3C HUVEC, uPAR biomarker ELISA; actives raise or lower the signal
Outline: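 HUVEC primary cells; 24 h post-dose; uPAR by ELISA; gain or loss of signal fitted bidirectionally vs DMSO baseline.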

[5] = BSK_3C_VCAM1: BioMAP Diversity Plus: 3C Assay for Vascular cell adhesion molecule 1 (VCAM1) Biomarker Activity (AID 2282999; active = hit-call score of the fitted dose curve at least 0.9, where 1 is the maximum; inactive = score below 0.9); conditions: BioMAP 3C HUVEC, VCAM1 ELISA, cytokine-stimulated; actives raise or lower the signal
Outline: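 Human umbilical vein endothelial cells (3C system), biomarker read by ELISA 24 h after dosing; bidirectional fit against DMSO baseline. Cytotoxicity tracked by SRB total-protein staining in parallel cultures at biomarker time.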

[6] = BSK_4H_Eotaxin3: BioMAP Diversity Plus: 4H Assay for Eotaxin 3 Biomarker Activity (AID 2283000; active = hit-call score of the fitted dose curve at least 0.9, where 1 is the maximum; inactive = score below 0.9); conditions: primary human endothelial cells (HUVEC); actives raise or lower the signal
Outline: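 Endothelial primary cells (human umbilical vein) exposed to compound for 24 h. ELISA detection of Eotaxin-3.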

[7] = read-out: Intercellular Adhesion Molecule 1 (ICAM1), ICAM1 (gene 3383); assay: BSK_3C_ICAM1: BioMAP Diversity Plus: 3C Assay for Intercellular Adhesion Molecule 1 (ICAM1) Biomarker Activity (AID 2283003; active = hit-call score of the fitted dose curve at least 0.9, where 1 is the maximum; inactive = score below 0.9); conditions: primary human endothelial cells (HUVEC); actives raise or lower the signal
Outline: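 Human vascular endothelial primary cells, 3C conditions, 24 h treatment. ICAM-1 by ELISA.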

[8] = BSK_3C_Proliferation: Cell Proliferation Assessment in the BioMAP Diversity Plus: 3C Assay (AID 2283006; active = hit-call score of the fitted dose curve at least 0.9, where 1 is the maximum; inactive = score below 0.9;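 as to AC50: potency may reflect either rise or fall in cell number versus DMSO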); conditions: primary human endothelial cells (HUVEC)
Outline: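 Proliferation of human vascular endothelial primary cells after 48 h dosing, quantified as SRB-stained protein at 560 nm relative to DMSO.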

[9] = molecular target: Peroxisome proliferator-activated receptor gamma (Homo sapiens) (UniProt P37231); assay: ATG_PPARg_TRANS: Attagene TRANS-FACTORIAL HepG2 Assay for human Peroxisome Proliferator-activated Receptor-gamma (PPARg) (AID 2283007)
Peroxisome proliferator-activated receptor gamma (Homo sapiens), sequence (P37231 whole entry, looked up): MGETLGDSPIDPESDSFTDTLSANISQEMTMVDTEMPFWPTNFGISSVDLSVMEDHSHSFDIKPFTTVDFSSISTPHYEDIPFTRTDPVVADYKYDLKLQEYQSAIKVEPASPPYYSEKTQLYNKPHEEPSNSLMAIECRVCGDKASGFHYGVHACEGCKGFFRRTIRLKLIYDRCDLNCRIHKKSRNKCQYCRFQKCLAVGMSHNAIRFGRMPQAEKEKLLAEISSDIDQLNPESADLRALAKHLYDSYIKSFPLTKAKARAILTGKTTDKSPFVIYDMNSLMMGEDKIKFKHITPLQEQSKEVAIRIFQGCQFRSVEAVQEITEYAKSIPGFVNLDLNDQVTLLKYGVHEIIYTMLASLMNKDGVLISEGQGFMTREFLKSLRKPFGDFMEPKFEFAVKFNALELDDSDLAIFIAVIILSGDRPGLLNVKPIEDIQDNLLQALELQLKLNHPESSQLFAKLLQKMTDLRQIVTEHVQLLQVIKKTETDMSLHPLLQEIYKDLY
Outline: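 Multiplexed reporter transcription units in HepG2, 24 h dosing, reporter transcripts quantified by fluorescent RT-PCR and capillary electrophoresis. Increase over DMSO scored.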

[10] = molecular target: Retinoic acid receptor RXR-alpha (Homo sapiens) (UniProt P19793); assay: ATG_RXRa_TRANS: Attagene TRANS-FACTORIAL HepG2 Assay for human Retinoid X Receptor alpha (RXRa) (AID 2283012)
Retinoic acid receptor RXR-alpha (Homo sapiens), sequence (P19793 whole entry, looked up, the tested form may be a part): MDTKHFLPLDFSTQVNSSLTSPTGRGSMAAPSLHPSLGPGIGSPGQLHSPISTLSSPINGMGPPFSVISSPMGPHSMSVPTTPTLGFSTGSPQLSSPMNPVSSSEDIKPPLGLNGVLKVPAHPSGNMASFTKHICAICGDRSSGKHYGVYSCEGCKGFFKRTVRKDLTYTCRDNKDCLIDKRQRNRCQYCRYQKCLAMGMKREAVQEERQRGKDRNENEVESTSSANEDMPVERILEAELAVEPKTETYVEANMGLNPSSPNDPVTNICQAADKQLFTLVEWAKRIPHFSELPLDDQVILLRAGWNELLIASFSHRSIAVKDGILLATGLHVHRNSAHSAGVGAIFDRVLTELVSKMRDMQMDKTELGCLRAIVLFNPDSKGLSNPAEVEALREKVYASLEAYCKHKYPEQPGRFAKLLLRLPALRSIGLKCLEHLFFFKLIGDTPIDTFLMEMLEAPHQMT
Outline: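 Cells (HepG2) carried transiently transfected GAL4-responsive reporter units. Following a 24 h chemical incubation, reporter mRNA induction was read via RT-PCR fragment analysis; DMSO served as negative control and baseline.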

[11] = molecular target: human Thyroid Receptor alpha (THRa1), THRA (gene 7067) (UniProt P10827); assay: ATG_THRa1_TRANS: Attagene TRANS-FACTORIAL HepG2 Assay for human Thyroid Receptor alpha (THRa1) (AID 2283014)
human Thyroid Receptor alpha (THRa1), THRA (gene 7067), sequence (P10827 whole entry, looked up, the tested form may be a part): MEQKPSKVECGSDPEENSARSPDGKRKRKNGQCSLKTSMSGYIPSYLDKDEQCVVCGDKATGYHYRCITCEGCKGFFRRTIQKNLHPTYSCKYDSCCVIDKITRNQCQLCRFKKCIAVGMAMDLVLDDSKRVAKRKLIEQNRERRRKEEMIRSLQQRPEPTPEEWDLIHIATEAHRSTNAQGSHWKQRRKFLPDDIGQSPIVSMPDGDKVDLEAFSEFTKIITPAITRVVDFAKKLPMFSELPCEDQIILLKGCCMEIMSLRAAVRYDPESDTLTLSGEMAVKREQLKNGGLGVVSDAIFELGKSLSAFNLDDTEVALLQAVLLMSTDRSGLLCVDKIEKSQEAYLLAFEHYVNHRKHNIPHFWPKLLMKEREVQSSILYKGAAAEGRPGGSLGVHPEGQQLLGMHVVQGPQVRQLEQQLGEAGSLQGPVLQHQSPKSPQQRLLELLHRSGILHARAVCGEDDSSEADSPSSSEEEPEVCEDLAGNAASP
Outline: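 First, HepG2 cells receive multiple GAL4-UAS reporter units and the chimeric receptor. They are then dosed for 24 h, after which RNA is reverse-transcribed, amplified, labelled, HpaI-cut and sized by capillary electrophoresis; gain relative to DMSO is scored.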

[12] = molecular target: human Peroxisome Proliferator-activated Receptor delta (PPARd), PPARD (gene 5467) (UniProt Q03181); assay: ATG_PPARd_TRANS: Attagene TRANS-FACTORIAL HepG2 Assay for human Peroxisome Proliferator-activated Receptor delta (PPARd) (AID 2283002)
human Peroxisome Proliferator-activated Receptor delta (PPARd), PPARD (gene 5467), sequence (Q03181 whole entry, looked up, the tested form may be a part): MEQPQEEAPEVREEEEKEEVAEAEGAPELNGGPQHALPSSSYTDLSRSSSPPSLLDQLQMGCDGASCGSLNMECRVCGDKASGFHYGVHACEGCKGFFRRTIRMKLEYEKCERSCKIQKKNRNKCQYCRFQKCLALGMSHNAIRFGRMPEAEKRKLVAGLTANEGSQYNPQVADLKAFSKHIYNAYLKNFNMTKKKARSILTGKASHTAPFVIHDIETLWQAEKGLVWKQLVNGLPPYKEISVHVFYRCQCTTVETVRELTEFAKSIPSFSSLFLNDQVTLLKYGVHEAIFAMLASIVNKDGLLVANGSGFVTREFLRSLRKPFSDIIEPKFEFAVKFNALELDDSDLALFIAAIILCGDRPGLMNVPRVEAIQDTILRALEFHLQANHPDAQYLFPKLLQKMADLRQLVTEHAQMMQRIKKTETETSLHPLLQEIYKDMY
Outline: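 Read-out: reporter mRNA induction, quantified by fluorescent RT-PCR products resolved by capillary electrophoresis. Human HepG2 liver cells carried transiently transfected Gal4-UAS reporter constructs with chimeric NR-Gal4 fusions. Cells were dosed for 24 h; DMSO served as baseline.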

[13] = molecular target: Nuclear receptor subfamily 1 group I member 2 (Homo sapiens) (UniProt O75469); assay: ATG_PXR_TRANS: Attagene TRANS-FACTORIAL HepG2 Assay for human Pregnane X Receptor (PXR) (AID 2283008)
Nuclear receptor subfamily 1 group I member 2 (Homo sapiens), sequence (O75469 whole entry, looked up, the tested form may be a part): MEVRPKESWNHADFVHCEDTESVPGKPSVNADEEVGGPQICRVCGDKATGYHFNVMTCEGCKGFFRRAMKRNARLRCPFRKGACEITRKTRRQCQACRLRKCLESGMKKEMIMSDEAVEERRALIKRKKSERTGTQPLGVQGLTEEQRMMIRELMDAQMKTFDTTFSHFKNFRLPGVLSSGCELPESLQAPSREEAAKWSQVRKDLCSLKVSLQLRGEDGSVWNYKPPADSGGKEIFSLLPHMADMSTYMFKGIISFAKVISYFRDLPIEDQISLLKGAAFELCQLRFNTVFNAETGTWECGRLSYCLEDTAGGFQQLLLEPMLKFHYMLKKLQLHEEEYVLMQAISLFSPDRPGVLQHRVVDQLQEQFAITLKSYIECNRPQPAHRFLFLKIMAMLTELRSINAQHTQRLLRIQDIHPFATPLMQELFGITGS
Outline: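 Read-out is fluorescence of labelled reporter cDNA fragments separated by capillary electrophoresis after RT-PCR and HpaI digestion. Source: HepG2 cells carrying PXR-GAL4/UAS reporter constructs, treated 24 h; activity fitted upward relative to DMSO.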

[14] = molecular target: human RAR-related Orphan Receptor gamma (RORg), RORC (gene 6097) (UniProt P51449); assay: ATG_RORg_TRANS: Attagene TRANS-FACTORIAL HepG2 Assay for human RAR-related Orphan Receptor gamma (RORg) (AID 2283011)
Outline: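 Activity is scored as increase in GAL4-UAS reporter mRNA over DMSO, detected by fluorescent RT-PCR and capillary electrophoresis in HepG2 cells transiently expressing a RORg-Gal4 chimera, 24 h after dosing.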

[15] = molecular target: human Peroxisome Proliferator-activated Receptor alpha (PPARa), PPARA (gene 5465) (UniProt Q07869); assay: ATG_PPARa_TRANS: Attagene TRANS-FACTORIAL HepG2 Assay for human Peroxisome Proliferator-activated Receptor alpha (PPARa) (AID 2283001)
human Peroxisome Proliferator-activated Receptor alpha (PPARa), PPARA (gene 5465), sequence (Q07869 whole entry, looked up, the tested form may be a part): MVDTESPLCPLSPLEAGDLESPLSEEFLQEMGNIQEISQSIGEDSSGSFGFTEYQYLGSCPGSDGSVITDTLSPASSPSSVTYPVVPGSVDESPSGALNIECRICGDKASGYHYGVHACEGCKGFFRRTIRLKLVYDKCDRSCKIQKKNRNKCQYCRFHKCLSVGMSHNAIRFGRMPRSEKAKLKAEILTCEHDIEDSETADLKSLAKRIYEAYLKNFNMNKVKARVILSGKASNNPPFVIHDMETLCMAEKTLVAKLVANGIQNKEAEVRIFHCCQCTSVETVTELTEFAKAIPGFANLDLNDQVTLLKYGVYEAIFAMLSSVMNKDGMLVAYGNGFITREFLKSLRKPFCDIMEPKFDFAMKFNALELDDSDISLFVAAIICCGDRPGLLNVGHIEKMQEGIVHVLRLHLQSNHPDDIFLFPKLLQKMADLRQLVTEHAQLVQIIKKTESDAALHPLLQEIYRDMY
Outline: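 Measures transcriptional activity of an exogenous chimeric PPARa-Gal4 protein in transiently transfected HepG2 cells after 24 h dosing. Reporter mRNA quantified via RT-PCR and capillary electrophoresis; DMSO served as negative control.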

[16] = molecular target: human RAR-related Orphan Receptor beta (RORb), RORB (gene 6096) (UniProt Q92753); assay: ATG_RORb_TRANS: Attagene TRANS-FACTORIAL HepG2 Assay for human RAR-related Orphan Receptor beta (RORb) (AID 2283010)
human RAR-related Orphan Receptor beta (RORb), RORB (gene 6096), sequence (Q92753 whole entry, looked up, the tested form may be a part): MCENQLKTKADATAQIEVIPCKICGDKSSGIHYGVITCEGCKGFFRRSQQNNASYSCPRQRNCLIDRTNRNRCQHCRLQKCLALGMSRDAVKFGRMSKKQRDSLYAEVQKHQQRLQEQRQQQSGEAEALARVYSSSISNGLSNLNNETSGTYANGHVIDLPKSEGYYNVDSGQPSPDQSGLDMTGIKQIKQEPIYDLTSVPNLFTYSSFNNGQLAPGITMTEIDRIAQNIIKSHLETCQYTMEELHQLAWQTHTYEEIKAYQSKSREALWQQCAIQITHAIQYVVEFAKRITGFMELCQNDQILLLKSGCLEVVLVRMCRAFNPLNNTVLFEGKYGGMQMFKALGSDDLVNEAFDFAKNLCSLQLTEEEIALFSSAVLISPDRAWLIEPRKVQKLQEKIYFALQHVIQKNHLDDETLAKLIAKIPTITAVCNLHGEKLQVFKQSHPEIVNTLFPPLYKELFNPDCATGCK
Outline: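 In this TRANS-format test, human HepG2 cells express chimeric NR-Gal4 fusion proteins driving GAL4-UAS reporters. After 24 h dosing, reporter transcripts are measured by fluorescent RT-PCR/capillary electrophoresis, with DMSO as negative control.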

[17] = molecular target: human Retinoid X Receptor beta (RXRb), RXRB (gene 6257) (UniProt P28702); assay: ATG_RXRb_TRANS: Attagene TRANS-FACTORIAL HepG2 Assay for human Retinoid X Receptor beta (RXRb) (AID 2283013)
human Retinoid X Receptor beta (RXRb), RXRB (gene 6257), sequence (P28702 whole entry, looked up): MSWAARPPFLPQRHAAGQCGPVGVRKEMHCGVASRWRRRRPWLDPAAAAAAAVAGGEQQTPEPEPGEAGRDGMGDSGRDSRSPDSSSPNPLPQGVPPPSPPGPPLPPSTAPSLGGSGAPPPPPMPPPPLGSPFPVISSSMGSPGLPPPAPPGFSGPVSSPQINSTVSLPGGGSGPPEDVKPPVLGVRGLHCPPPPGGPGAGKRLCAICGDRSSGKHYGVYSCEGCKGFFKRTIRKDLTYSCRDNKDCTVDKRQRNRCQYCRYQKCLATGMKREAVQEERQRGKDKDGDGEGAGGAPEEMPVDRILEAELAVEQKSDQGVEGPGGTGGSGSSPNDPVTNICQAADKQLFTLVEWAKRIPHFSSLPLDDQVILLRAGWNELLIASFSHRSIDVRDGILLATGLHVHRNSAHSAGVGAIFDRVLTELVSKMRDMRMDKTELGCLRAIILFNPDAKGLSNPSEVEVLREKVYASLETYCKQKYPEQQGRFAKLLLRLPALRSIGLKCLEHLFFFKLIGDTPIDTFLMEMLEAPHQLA
Outline: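 Multiplexed TRANS reporter assay in HepG2; 24 h dosing; reporter mRNA by RT-PCR/CE fluorescence; gain-of-signal relative to DMSO.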

[18] = molecular target: human Retinoic Acid Receptor beta (RARb), RARB (gene 5915) (UniProt P10826); assay: ATG_RARb_TRANS: Attagene TRANS-FACTORIAL HepG2 Assay for human Retinoic Acid Receptor beta (AID 2283004)
Outline: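 HepG2, transient MRTU transfection, NR–Gal4 chimera, 24 h treatment; RT-PCR plus CE fluorescence detection of reporter mRNA; gain of signal vs DMSO.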

[19] = molecular target: Retinoic acid receptor alpha (Homo sapiens) (UniProt P10276); assay: ATG_RARa_TRANS: Attagene TRANS-FACTORIAL HepG2 Assay for human Retinoic Acid Receptor alpha (RARa) (AID 2283005)
Outline: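 HepG2 transiently transfected with multiplex GAL4-UAS reporter units including a human RARa–GAL4 chimera; 24 h compound exposure. Reporter mRNA quantified by RT-PCR, 6-FAM labeling and capillary electrophoresis; gain of signal versus DMSO.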

[20] = molecular target: human Retinoic Acid Receptor gamma (RARg), RARG (gene 5916) (UniProt P13631); assay: ATG_RARg_TRANS: Attagene TRANS-FACTORIAL HepG2 Assay for human Retinoic Acid Receptor gamma (RARg) (AID 2283009)
human Retinoic Acid Receptor gamma (RARg), RARG (gene 5916), sequence (P13631 whole entry, looked up, the tested form may be a part): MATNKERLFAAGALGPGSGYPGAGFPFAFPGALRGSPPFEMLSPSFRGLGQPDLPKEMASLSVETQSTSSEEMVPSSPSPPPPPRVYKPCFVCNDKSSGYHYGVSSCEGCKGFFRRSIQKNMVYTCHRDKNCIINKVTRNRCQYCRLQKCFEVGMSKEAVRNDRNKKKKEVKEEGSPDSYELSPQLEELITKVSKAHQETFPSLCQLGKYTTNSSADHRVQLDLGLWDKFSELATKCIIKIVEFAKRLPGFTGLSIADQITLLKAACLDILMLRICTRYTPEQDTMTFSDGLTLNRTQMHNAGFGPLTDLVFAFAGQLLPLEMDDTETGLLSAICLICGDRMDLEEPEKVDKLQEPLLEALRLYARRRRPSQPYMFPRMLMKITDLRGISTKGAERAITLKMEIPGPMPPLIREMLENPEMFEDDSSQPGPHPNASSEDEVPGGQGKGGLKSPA
Outline: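 HepG2, RARg-GAL4 TRANS system, 24 h exposure; reporter mRNA by RT-PCR + CE fluorescence; increase over DMSO.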

Measured: AC50

C(=NC1CCCCC1)=NC1CCCCC1
inactive: [2] | [9] | [10] | [11]
active: [1] 5.24 µM | [3] 34 µM | [4] 9.69 µM | [5] 30.3 µM | [6] 6.27 µM | [7] 29.6 µM | [8] 28.6 µM

O=C(Nc1ccc2[nH]ccc2c1)c1cc2cc(F)ccc2n1Cc1cccc(F)c1
inactive: [2] | [12] | [9] | [13] | [14] | [10]
active: [1] 11 µM | [4] 7.15 µM | [5] 11.7 µM | [6] 11.1 µM | [7] 13.7 µM | [8] 3.44 µM

Nc1ccc(-c2ccc(N)c(Cl)c2)cc1Cl
active: [1] 5.49 µM | [4] 6.24 µM | [6] 1.93 µM | [8] 1.84 µM | [9] 11.9 µM | [13] 13.2 µM | [17] 11.2 µM
inactive: [2] | [5] | [15] | [7] | [16] | [10]

O=S(=O)(c1ccc(Cl)cc1)c1ccc(Cl)cc1
active: [9] 7.7 µM | [13] 7 µM
inactive: [1] | [2] | [4] | [5] | [6] | [12] | [7] | [8] | [10] | [11]

O=c1[nH]c(=O)[nH]c(=O)[nH]1
inactive: [1] | [2] | [3] | [4] | [5] | [6] | [15] | [12] | [7] | [18] | [19] | [8] | [9] | [13] | [16] | [14] | [10] | [17] | [11]

C[C@@H]1C[C@@H]([C@H](O)CC2CC(=O)NC(=O)C2)C(=O)[C@@H](C)C1
inactive: [1] | [15] | [12] | [9] | [13] | [16] | [10] | [17] | [11]
active: [1] 24.1 µM and 25.4 µM | [3] 2.05 µM | [4] 5.3 µM | [5] 12.4 µM | [6] 9.12 µM | [7] 12.5 µM | [8] 2.9 µM | [9] 23.4 µM

CCNc1nc(NC(C)(C)C)nc(SC)n1
inactive: [1] | [2] | [3] | [4] | [5] | [6] | [12] | [7] | [8] | [10] | [11]
active: [9] 29.5 µM | [13] 2.02 µM | [17] 15.5 µM

Oc1ccc(-c2ccccc2)cc1
inactive: [4] | [5] | [6] | [15] | [12] | [7] | [8] | [9] | [13] | [20] | [10] | [17] | [11]
active: [1] 73.8 µM | [2] 27.9 µM

COP(=S)(OC)Oc1ccc(S(=O)(=O)N(C)C)cc1
inactive: [1] | [2] | [3] | [4] | [5] | [6] | [15] | [7] | [8] | [9] | [13] | [10] | [11]

CCOC(=O)Nc1cccc(OC(=O)Nc2ccccc2)c1
inactive: [1] | [2] | [12] | [19] | [9] | [13] | [11]

CCOP(OCC)OCC
inactive: [1] | [2] | [18] | [19] | [13] | [14] | [17]

BrCCBr
active: [17] 48.2 µM
inactive: [1] | [4] | [5] | [6] | [15] | [12] | [7] | [18] | [19] | [8] | [9] | [13] | [20] | [14] | [10] | [11]

CC(C)OC(=O)Nc1ccccc1
inactive: [1] | [2] | [18] | [19] | [9] | [20] | [11]

COP(=S)(OC)Oc1c(Cl)cc(C)cc1Cl
inactive: [1] | [4] | [5] | [15] | [12] | [7] | [9] | [10]
active: [6] 5.75 µM | [8] 20 µM | [13] 6.51 µM | [17] 22 µM

COc1ccc(OC)c(C=O)c1
active: [13] 6.5 µM
inactive: [1] | [2] | [12] | [9] | [16] | [14] | [17] | [11]

Cl/C=C/Cl
inactive: [1] | [2] | [16] | [17] | [11]

CC(C)c1cccc(C(C)C)c1O
active: [17] 50.6 µM
inactive: [1] | [2] | [12] | [18] | [19] | [9] | [20] | [16] | [10] | [11]

CC(=O)c1cc(C(C)(C)C)cc2c1CCC2(C)C
active: [1] 68.3 µM | [10] 3.52 µM | [17] 0.446 µM
inactive: [2] | [12] | [9]

O=P(O)(O)CN(CP(=O)(O)O)CP(=O)(O)O
inactive: [1] | [2] | [12] | [19] | [13] | [20] | [16] | [14] | [10] | [17] | [11]
